{"source": "the antibiotic and cytotoxicity screens of Wong et al. (2023)", "note": "In all, about 39,000 compounds went through this assay and about 500 (1.3%) were called active. The full list was thinned out, with actives kept by preference.", "data": [{"test_system": "S. aureus RN4220", "experiment": "growth inhibition call (relative growth <= 0.2)", "settings": "50 µM", "values": [{"smiles": "C[C@@H]1CN([C@H](C)CO)C(=O)c2cc(NC(=O)Nc3cccc4ccccc34)ccc2O[C@@H](C)CCCCO[C@H]1CN(C)S(=O)(=O)c1ccc(F)cc1", "growth inhibition call": "inactive"}, {"smiles": "O=C(C[C@@H]1CC[C@H]2[C@@H](COC[C@H](O)CN2C(=O)Nc2cccc(F)c2)O1)NCc1ccccc1Cl", "growth inhibition call": "inactive"}, {"smiles": "CNC1C(OC2OC(CO)C(N)C(O)C2O)OC2CC(N)C(OC3C(N)CC(N)C(O)C3O)OC2C1O.O=S(=O)(O)O", "note": "(stereo not given)", "growth inhibition call": "active"}, {"smiles": "C[C@@H]1CCCCO[C@@H](CN(C)C(=O)Nc2ccccc2)[C@@H](C)CN([C@H](C)CO)C(=O)c2cc(NC(=O)CCC(F)(F)F)ccc2O1", "growth inhibition call": "inactive"}, {"smiles": "C[C@H](CO)N1C[C@H](C)[C@H](CN(C)Cc2ccc(C(F)(F)F)cc2)Oc2ccc(NS(=O)(=O)c3ccc(Cl)cc3)cc2C1=O", "growth inhibition call": "inactive"}, {"smiles": "CCC1OC(=O)C(C)C(OC2CC(C)(OC)C(O)C(C)O2)C(C)C(OC2OC(C)CC(N(C)C)C2O)C(C)(O)CC(C)CN(C)C(C)C(O)C1(C)O", "note": "(stereo not given)", "growth inhibition call": "active"}, {"smiles": "Nc1nnc(-c2ccno2)o1", "growth inhibition call": "inactive"}, {"smiles": "O=C(C[C@@H]1C=C[C@@H](NC(=O)CN2CCOCC2)[C@@H](CO)O1)NCCc1ccncc1", "growth inhibition call": "inactive"}, {"smiles": "CO[C@@H]1CN(C)C(=O)c2cc(NC(=O)C3CC3)ccc2OC[C@H](C)N(C(=O)CN2CCOCC2)C[C@H]1C", "growth inhibition call": "inactive"}, {"smiles": "C#CCOc1ccc(-c2c(C(=O)NC3CCCCC3)oc(OC)c2S(=O)(=O)c2ccc(Cl)cc2)cc1", "growth inhibition call": "inactive"}, {"smiles": "COc1ccccc1NC(=O)C1=C(C)N=C(SCC(=O)Nc2ccccc2[N+](=O)[O-])C(C#N)[C@@H]1c1ccccc1F", "note": "(stereo not given in full)", "growth inhibition call": "inactive"}, {"smiles": "COCC(=O)Nc1ccc2c(c1)[C@H]1C[C@H](CC(=O)N3CCOCC3)O[C@H](CO)[C@H]1O2", "growth inhibition call": "inactive"}, {"smiles": "O=C(C[C@H]1CC[C@@H]2[C@H](COC[C@H](O)CN2C(=O)Nc2cccc(Cl)c2)O1)NCCCN1CCOCC1", "growth inhibition call": "inactive"}, {"smiles": "COc1cc(CN)cc(OC)c1OC", "growth inhibition call": "inactive"}, {"smiles": "COc1cccc(S(=O)(=O)N2C[C@@H](O)COC[C@@H]3O[C@@H](CC(=O)N4CCN(c5ccccc5)CC4)CC[C@H]32)c1", "growth inhibition call": "inactive"}, {"smiles": "CC1(C)S[C@@H]2[C@H](NC(=O)[C@H](N)c3ccccc3)C(=O)N2[C@H]1C(=O)OCOC(=O)[C@@H]1N2C(=O)C[C@H]2S(=O)(=O)C1(C)C", "growth inhibition call": "active"}, {"smiles": "CO[C@@H]1CN(C)C(=O)c2cc(NS(C)(=O)=O)ccc2OC[C@@H](C)N(C(=O)C2CCCCC2)C[C@H]1C", "growth inhibition call": "inactive"}, {"smiles": "COC(=O)C1=CC(CCCO)=C[C@@H](c2ccc(CN3CCCC3)cc2)N(Cc2sc3ccccc3c2Cl)C=C1C(=O)OC", "growth inhibition call": "inactive"}, {"smiles": "CN[C@@H]1[C@@H](C)O[C@@H](O[C@H]2[C@H](C)O[C@@H](O[C@@H]3/C(C)=C/C[C@@H]4C[C@@H](C[C@]5(C=C[C@H](C)[C@@H](C(C)C)O5)O4)OC(=O)[C@@H]4C=C(C)[C@@H](O)[C@H]5OC/C(=C\\C=C\\[C@@H]3C)[C@]54O)C[C@@H]2OC)C[C@H]1OC", "growth inhibition call": "active"}, {"smiles": "CC(C)(C)S(=O)N1Cc2cc(C(=O)N[C@@H]3CCN(Cc4ccccc4)C3)nc(-c3cccc(C#CCC4CCCC4)c3)c2[C@H]1CCO", "note": "(stereo not given in full)", "growth inhibition call": "inactive"}, {"smiles": "C[C@H](CO)N1C[C@H](C)[C@@H](CN(C)C(=O)Cc2ccncc2)Oc2ncc(C#Cc3ccccc3F)cc2C1=O", "growth inhibition call": "inactive"}, {"smiles": "Cc1[nH]c2ccccc2c1C(=O)CSc1ccc(Cl)cc1", "growth inhibition call": "inactive"}, {"smiles": "O=C1NCc2ccccc21", "growth inhibition call": "inactive"}, {"smiles": "CC1=C(C(=O)O)N2C(=O)[C@@H](NC(=O)[C@H](N)C3=CCC=CC3)[C@H]2SC1", "growth inhibition call": "inactive"}, {"smiles": "CO[C@@H](CN(C)S(=O)(=O)c1cn(C)cn1)[C@H](C)CN(C(=O)Nc1ccc(C(F)(F)F)cc1)[C@@H](C)CO", "growth inhibition call": "active"}, {"smiles": "CO[C@@H]1[C@@H](O[C@@H]2O[C@H](C)[C@@H](O[C@H]3C[C@@](C)(O)[C@@H](O)[C@H](C)O3)[C@H](N(C)C)[C@H]2O)[C@@H](CC=O)C[C@@H](C)[C@@H](O[C@H]2CC[C@H](N(C)C)[C@@H](C)O2)/C=C/C=C/CC(C)OC(=O)C[C@H]1OC(C)=O", "note": "(stereo not given in full)", "growth inhibition call": "inactive"}, {"smiles": "C[C@H]1CCCCO[C@H](CN(C)S(=O)(=O)c2ccc(F)cc2)[C@@H](C)CN([C@@H](C)CO)C(=O)c2cc(NC(=O)Nc3cccc4ccccc34)ccc2O1", "growth inhibition call": "inactive"}, {"smiles": "COc1ccc(CN(C)C[C@@H]2Oc3ccc(NC(=O)Nc4ccc(C(F)(F)F)cc4)cc3C(=O)N([C@@H](C)CO)C[C@@H]2C)cc1", "growth inhibition call": "inactive"}, {"smiles": "C[C@@H]1CCCCO[C@@H](CN(C)C(=O)CCCN(C)C)[C@H](C)CN([C@@H](C)CO)C(=O)c2cc(NC(=O)Nc3ccc(F)cc3)ccc2O1", "growth inhibition call": "inactive"}, {"smiles": "NCC1OC(OC2C(N)CC(N)C(OC3OC(CO)C(O)C(N)C3O)C2O)C(N)CC1O", "note": "(stereo not given)", "growth inhibition call": "active"}, {"smiles": "CO[C@H]1C[C@H](O[C@H]2[C@H](C)[C@@H](O[C@H]3O[C@H](C)C[C@H](N(C)C)[C@H]3O)[C@@H](C)C[C@]3(CO3)C(=O)[C@H](C)[C@@H](O)[C@@H](C)[C@@H](C)OC(=O)[C@@H]2C)O[C@@H](C)[C@@H]1O", "growth inhibition call": "active"}, {"smiles": "COc1ccc(NC(=O)N(C)C[C@@H]2Oc3c(NC(=O)Nc4ccc(C(F)(F)F)cc4)cccc3C(=O)N([C@@H](C)CO)C[C@@H]2C)cc1", "growth inhibition call": "active"}, {"smiles": "C[C@@H]1CN([C@@H](C)CO)C(=O)c2cc(NS(C)(=O)=O)ccc2O[C@@H](C)CCCCO[C@H]1CN(C)S(=O)(=O)c1cn(C)cn1", "growth inhibition call": "inactive"}, {"smiles": "C[C@@H]1CN([C@@H](C)CO)C(=O)Cc2cc(NS(=O)(=O)c3cn(C)cn3)ccc2O[C@@H]1CN(C)CC1CCCCC1", "growth inhibition call": "inactive"}, {"smiles": "NCC1CCC(N)C(OC2C(N)CC(N)C(OC3OC(CO)C(O)C(N)C3O)C2O)O1", "note": "(stereo not given)", "growth inhibition call": "inactive"}]}]}
